Assay outcomes (PubChem)
Pyk2 oligo antag: antagonists of human Pyk2 oligomerization; Q14289; Q293 cells, Pyk2 FERM NanoBiT luminescence; active compounds read low; z-score (the deposit names both 25 µM and 10 µM); 99,000 tested, 0.83% active; AID 1347419;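 active means Z-score of -3 or lower, scaled per plate to the spread of control and sample wells; inactive means z-score above -3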;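 further: negative z-score means lost luminescence so less FERM oligomerization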
Target sequence (Q14289 whole entry, looked up): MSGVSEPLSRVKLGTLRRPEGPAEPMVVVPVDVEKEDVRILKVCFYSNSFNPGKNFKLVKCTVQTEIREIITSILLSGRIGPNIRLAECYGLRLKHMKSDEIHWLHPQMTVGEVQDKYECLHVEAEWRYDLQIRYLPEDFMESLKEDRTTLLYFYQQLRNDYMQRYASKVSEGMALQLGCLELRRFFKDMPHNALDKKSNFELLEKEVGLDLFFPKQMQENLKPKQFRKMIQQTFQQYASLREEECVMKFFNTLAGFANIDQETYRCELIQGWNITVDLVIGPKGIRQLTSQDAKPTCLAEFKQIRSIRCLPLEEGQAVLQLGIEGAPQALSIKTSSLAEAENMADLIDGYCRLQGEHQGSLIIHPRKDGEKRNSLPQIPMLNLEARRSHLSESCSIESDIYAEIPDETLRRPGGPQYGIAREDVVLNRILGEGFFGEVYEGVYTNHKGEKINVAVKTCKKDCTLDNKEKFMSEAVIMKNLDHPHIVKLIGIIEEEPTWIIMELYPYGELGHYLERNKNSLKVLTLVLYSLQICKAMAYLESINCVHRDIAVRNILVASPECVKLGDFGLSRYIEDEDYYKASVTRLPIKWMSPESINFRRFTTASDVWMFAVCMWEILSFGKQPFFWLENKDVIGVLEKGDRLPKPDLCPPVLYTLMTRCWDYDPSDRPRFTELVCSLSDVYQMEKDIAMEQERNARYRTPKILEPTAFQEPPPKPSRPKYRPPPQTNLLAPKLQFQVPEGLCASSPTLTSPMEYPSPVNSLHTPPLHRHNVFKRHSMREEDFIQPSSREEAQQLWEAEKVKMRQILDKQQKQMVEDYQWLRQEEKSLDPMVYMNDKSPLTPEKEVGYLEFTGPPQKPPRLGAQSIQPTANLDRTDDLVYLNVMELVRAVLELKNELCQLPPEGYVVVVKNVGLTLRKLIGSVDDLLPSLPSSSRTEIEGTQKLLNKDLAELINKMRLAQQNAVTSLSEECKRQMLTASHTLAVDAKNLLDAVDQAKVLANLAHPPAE
PostGolgi yeast: growth inhibition of a yeast mutant, post-Golgi transport screen | post-Golgi transport phenotypic cell assay | inhibition, % at 10 µM | 98,000 tested, 0.9% active;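 further: yeast cells grown in 1536-well plates; yeast grown about 18 h at 30C before absorbance read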
PostGolgi ctrl: inhibits growth of the yeast control strain. efflux-deficient yeast background strain, growth absorbance A615, 16 h. inhibition, % at 10 µM. 98,000 tested, 5% active. AID 738
Cav32 inh: inhibitors of human Cav3.2 T-type calcium channel | O95180 | Cav3.2-expressing cells, Fluo-4 calcium fluorescence FDSS; active compounds read low | AID 449739 | 100,000 tested, 4% active | B-score at 10 µM;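 active means single-dose well whose peak fluorescence ratio is a statistical outlier from its plate by either plate-standardised score or position-corrected B-score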
An asterisk follows results filed as active; . = no result shown. Compounds with a hit are over-represented: about 8% of the library has one in this group of screens. Unless noted, no stated cut-off is given here; in the data, active means inhibition above about 30%; inactive means the rest.

SMILES | Pyk2 oligo antag | PostGolgi yeast | PostGolgi ctrl | Cav32 inh
O=C(O)c1cc(-c2ccc(/C=N/Nc3ccc(Cl)cc3)o2)ccc1Cl | 0.21 | 62.9* | 10.5 | 1.42
Cc1[nH]n(-c2ccccc2)c(=O)c1Sc1ccc(Cl)cc1 | -1.17 | -2.9 | 35.0* | -1.33
CC(C)(C)C(=O)Nc1nc(=S)ss1 | -0.04 | 20.4 | 19.7 | -4.99*
O=C(NCc1ccco1)C(c1cccs1)N(Cc1ccccc1)C(=O)Cn1nnc2ccccc21 (stereo not given) | -3.28* | -5.2 | 15.6 | -3.24
CCCc1nnc2n1N=C(c1ccc(-c3cc(Cl)ccc3Cl)o1)CS2 | . | 3.8 | -0.8 | 0.0272
O=C(NCCO)c1cccc(Nc2nc(-c3ccccc3)c3cc(Cl)ccc3n2)c1 | -2.13 | 4.7 | 48.7* | 1.26
CSc1nc(SCC(N)=O)c2c3c(sc2n1)CN(C)CC3 | 2.49 | 1.2 | -0.1 | 4.12*
O=c1nc(NCc2ccccc2Cl)cn[nH]1 | -0.07 | 7.6 | -2.0 | 0.399
COc1ccc(Cl)cc1N1C(=O)C2CCCN2C1c1sccc1C (stereo not given) | 0.96 | 11.4 | 6.1 | -0.617
Nc1nc(C2CCCN2S(=O)(=O)c2ccc(Cl)cc2)cs1 (stereo not given) | -3.17* | 20.0 | 8.4 | -0.291
O=C(CN(c1ccc(F)cc1)S(=O)(=O)c1ccc2c(c1)OCCO2)Nc1ccccc1 | -2.64 | 32.8* | 7.4 | -0.531
Cc1cc(C)cc(Nc2ncc3c(n2)CCCC3=O)c1 | 0.26 | 9.3 | 33.4* | 0.702
CCc1ccccc1N(C)C(=O)CCc1nc(-c2ccc(C)cc2)no1 | -2.09 | -8.4 | 44.4* | -5.46*
O=c1c2ccccc2nc(SCc2ccccc2)n1Cc1ccco1 | -1.12 | 18.8 | 18.1 | -5.81*
Cc1ccc(-c2csc(NC(=O)CSC3=NCCS3)n2)cc1 | 0.61 | . | . | 0.13
Cc1cc(C)nc(NC(=O)/C=C/c2ccc(Cl)cc2Cl)c1 | -0.41 | 11.9 | 56.6* | .
Cc1ccc(NC(=O)c2ccc(-c3nn(C)c(=O)c4ccccc34)cc2)c(C)c1 | 0.15 | -3.6 | 40.5* | 0.787
COc1ccc(C2(C(=O)NCC3CCCO3)CCOCC2)cc1 (stereo not given) | 0.83 | -0.1 | 14.4 | 0.888
Cc1ccc(N(CC(=O)O)S(C)(=O)=O)cc1Cl | 0.4 | -4.7 | -0.6 | 1.45
CCc1ccc(NC(=O)C(C)Nc2ccc(S(=O)(=O)NC(C)=O)cc2)cc1 (stereo not given) | 0.25 | -2.7 | 9.2 | 0.562
CCOCCCNC(=O)c1c[nH]c2ccc(S(=O)(=O)Nc3cccc(OC)c3)cc2c1=O | 0.33 | -3.9 | 0.0 | 0.302
COc1ccc(N2CCN(c3ncnc4c3nnn4Cc3ccccc3Cl)CC2)cc1 | 0.95 | . | . | -1.54
CCCCCn1c(CN(C)Cc2ccccc2)nc2c1c(=O)n(C)c(=O)n2C | 0.26 | -4.8 | 16.5 | -2.87
CCN1CCN(CC(=O)n2c3c(c4ccccc42)CC(C)CC3)CC1 (stereo not given) | 0.83 | -5.2 | 1.8 | 0.1
CCOC(=O)c1c(COc2ccccc2)oc2ccc(O)cc12 | . | 2.4 | 24.9 | -0.292
SMILES | Pyk2 oligo antag | PostGolgi yeast | PostGolgi ctrl | Cav32 inh
O=C(COc1ccccc1)Nc1cccc(-c2nc3cc4ccccc4cc3[nH]2)c1 | -2.56 | 45.4* | 19.7 | -2.12
Cc1nc2c(Br)cc(Br)cc2cc1O | -1.11 | 2.6 | 37.1* | -5.06*
CC1(C)CC(=O)c2cc(OCC(=O)NCCN3CCOCC3)ccc2O1 | 0.4 | 6.6 | 25.4 | 0.472
Cc1nc(NC(=O)CN(C)S(=O)(=O)c2ccc(Br)cc2)sc1C | -1.21 | -4.9 | 10.8 | -5.82*
COCCNC(=O)c1cc(-c2ccc(Cl)c(Cl)c2)on1 | . | 0.2 | 20.0 | 0.0664
Cc1onc(-c2ccccc2Cl)c1C(=O)NCc1ccc2c(c1)cc(C)n2C | . | . | . | -5.97*
CCCNC(=O)C1(CC2CC(c3ccccc3)=NO2)CCN(C(=O)CCCCCBr)CC1 (stereo not given) | . | . | . | 0.38
Cc1cc(N)n2ncc(-c3ccccc3)c2n1 | -0.45 | -15.7 | 27.4 | 0.188
Cc1ccc(C(C)C)c(OCCNC(=O)c2cncc(Br)c2)c1 | 2.41 | 3.2 | 15.4 | -4.91*
Cc1ccccc1Cn1ccc(NC(=O)c2cnn3c2NC(c2ccccc2)CC3C(F)(F)F)n1 (stereo not given) | -1.58 | 11.2 | 37.4* | -2.31
Oc1ccc(Cl)cc1-c1cc(-c2cccc(Br)c2)n[nH]1 | -0.64 | 6.9 | 54.1* | 0.0345
CN1C(=O)C2(OCC(COc3ccc(Cl)cc3)O2)c2ccccc21 (stereo not given) | -2.38 | -1.6 | 16.8 | -1.59
